Most compounds without a hit are left out; they make up all but 1.2% or so of the library.
RGS8-Gao reg = human RGS8-Galphao interaction regulation. multiplexed bead flow cytometry, RGS8-Galphao binding; actives lie on both sides. 0.34% of 220,000 active. response (percent of control binding), % at 10 µM. AID 1423. P09471; in the data active means response below about 60% or above about 140%; inactive means in between;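 further: Galphao activated as the GDP aluminium fluoride complex binding bead-coupled RGS8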
Target sequence (P09471 whole entry, looked up): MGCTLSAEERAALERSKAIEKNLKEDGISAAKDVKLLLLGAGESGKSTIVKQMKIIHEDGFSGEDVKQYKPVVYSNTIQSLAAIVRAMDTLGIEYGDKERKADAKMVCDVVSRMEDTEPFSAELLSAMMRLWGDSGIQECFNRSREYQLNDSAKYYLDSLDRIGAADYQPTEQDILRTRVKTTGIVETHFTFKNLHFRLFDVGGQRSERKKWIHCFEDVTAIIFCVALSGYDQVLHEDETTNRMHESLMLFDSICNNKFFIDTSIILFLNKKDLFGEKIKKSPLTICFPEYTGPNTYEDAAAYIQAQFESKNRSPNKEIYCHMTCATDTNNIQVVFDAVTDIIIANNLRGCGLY
Avidin fluor = avidin bead compound fluorescence profile; Avidin beads, compound fluorescence 488/530 nm, flow cytometry; hits give high values; fluorescence (KMESF) at 10 µM; 0.38% of 220,000 active; in the data active means fluorescence above about 47
GSH bead fluor = GSH bead compound fluorescence profile | 0.25% of 190,000 active | GSH beads flow cytometry, compound fluorescence 488/530 nm; hits give high values | fluorescence (KMESF) at 10 µM; in the data active means fluorescence above about 89;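 further: glutathione beads carrying GST-tagged Bcl family fusion proteins plus one bare bead set; values are compound well signal with DMSO vehicle wells as background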
RGS4-Gao reg = modulates binding of RGS4 to human Galphao; Multiplexed bead flow cytometry; actives lie on both sides; binding response (% of control), % at 10 µM; 0.33% of 220,000 active; in the data active means binding response below about 49% or above about 150%; inactive means in between;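 further: fluorescent Galphao activated with aluminum fluoride binding bead-coupled RGS4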
RGS16-Gao = modulates binding between human RGS16 and Galphao | O15492+P09471 | bead-based flow cytometry RGS16-Galphao binding, fluorescence; actives lie on both sides | binding response (% of control), % at 10 µM | 0.38% of 220,000 active;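 further: Galphao activated by GDP with aluminum fluoride before binding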
RGS7-Gao reg = human RGS7-Galphao interaction regulation. Multiplexed bead flow cytometry, RGS7-Galphao binding; actives lie on both sides. binding response (% of control), % at 10 µM. AID 1439. 0.35% of 220,000 active; in the data active means binding response below about 49% or above about 150%; inconclusive means no clear call, values can overlap the other calls; inactive means in between;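 further: fluorescent Galphao held in activated GDP-AlF4 state binding bead-coupled RGS7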
RGS4-Gao HTS = regulators of human RGS4-Galphao interaction | shares compounds with RGS16-Gao | multiplexed bead flow cytometry, RGS–Galpha-o binding | RGS4–Galpha-o binding response, % at 10 µM | 99% of 1,600 active;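 further: fluorescently labeled Galpha-o bound to GDP with aluminium fluoride binding biotinylated RGS beads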
Target sequence (P09471 whole entry, looked up): as above
Target sequence (P49798 whole entry, looked up): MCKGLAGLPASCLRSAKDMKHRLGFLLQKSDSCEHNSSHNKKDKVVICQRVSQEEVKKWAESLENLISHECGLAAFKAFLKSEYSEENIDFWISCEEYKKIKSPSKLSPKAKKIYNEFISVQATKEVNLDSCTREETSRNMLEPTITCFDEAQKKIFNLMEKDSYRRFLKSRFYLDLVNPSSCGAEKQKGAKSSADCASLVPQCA
Avidin counter = counter-screen: compounds disrupting biotin binding to avidin beads; shares compounds with RGS16-Gao; streptavidin beads, fluorescein-biotin binding, flow cytometry; inhibition, % at 10 µM; 1,700 tested, under 10 active;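 active means inhibition above 50%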;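 further: median green fluorescence of gated singlet beads compared with DMSO control wells; 0% = DMSO wells and 100% = complete loss of bead fluorescence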
RGS8-Gao single = confirmation of regulators of human RGS8-Galphao interaction; shares compounds with RGS16-Gao; bead-based flow cytometry RGS8-Galphao binding, fluorescence; actives lie on both sides; binding response (% of control), % at 10 µM; 3% of 1,700 active; in the data active means binding response below about 72% or above about 130%; inactive means in between;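 further: Galphao activated as GDP AlF4 complex before binding bead RGS8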
RGS7-Gao single = RGS7-Galphao interaction regulation, single point confirmation; shares compounds with RGS16-Gao; bead-based flow cytometry RGS7-Galphao binding; actives lie on both sides; response (percent of control binding), % at 10 µM; 7.8% of 1,700 active; AID 1837; in the data active means response below about 75% or above about 130%; inactive means in between;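 further: fluorescent Galphao activated with GDP and aluminum fluoride binding bead-coupled RGS7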
RGS16-Gao conf = confirmation of regulators of human RGS16-Galphao interaction; shares compounds with RGS16-Gao; bead-based flow cytometry, RGS16-Galphao binding; actives lie on both sides; response (% of control binding), % at 10 µM; 4% of 1,700 active; AID 1838; in the data active means response below about 74% or above about 130%; inactive means in between;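 further: Galphao activated as the GDP aluminium fluoride complex binding bead-coupled RGS16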
RGS4-Gao single = confirmation of regulators of human RGS4-Galphao interaction | shares compounds with RGS16-Gao | RGS4-Galphao binding, multiplexed bead flow cytometry; actives lie on both sides | binding response (% of control), % at 10 µM | 4% of 1,700 active | AID 1840; in the data active means binding response below about 74% or above about 130%; inactive means in between
RGS19-Gao single = RGS19-Galphao interaction regulation, single point confirmation. response (percent of control binding), % at 10 µM. shares compounds with RGS16-Gao. bead-based flow cytometry RGS19-Galphao binding; actives lie on both sides. 5% of 1,700 active; in the data active means response below about 50% or above about 160%; inactive means in between;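 further: 100% = no compound control and 0% = blank background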
An asterisk follows results filed as active; ? = inconclusive; . = no result shown; [ ] = remark or other dose. Unless noted, how the calls were made is not given here.

SMILES	RGS8-Gao reg	Avidin fluor	GSH bead fluor	RGS4-Gao reg	RGS16-Gao	RGS7-Gao reg	Avidin counter	RGS8-Gao single	RGS7-Gao single	RGS16-Gao conf	RGS4-Gao single	RGS19-Gao single	others
Cc1nn(C)c(C(=O)NC2C3CC4CC(C3)CC2C4)c1Cl (configuration not stated)	62.6	5	11	87.2	9.8*	87.0	0.4	99.7	93.9	93.5	96.0	93.1	RGS4-Gao HTS=87.2*
CCCCOc1ccc(-c2nc(SCC(N)=O)n[nH]2)cc1	100.5	9	16	100.1	103.0	99.7	.	.	.	.	.	.
C=CCSC1=NC(N)=C(C#N)C2(CCCCC2)C1C(N)=O (configuration not stated)	86.4	18	19	91.4	36.4	85.8	.	.	.	.	.	.
Cc1cc(OCC(=O)NC(C)c2ccccc2)ccc1[N+](=O)[O-] (configuration not stated)	100.5	7	20	99.8	98.2	94.9	.	.	.	.	.	.
Cc1cc(NC(=O)C2CC(=O)OC2c2ccccc2)no1 (configuration not stated)	100.6	13	29	95.8	100.1	96.8	.	.	.	.	.	.
CN(C)CCNC(=O)/C(=C/c1ccc(-c2ccc(Cl)cc2)o1)NC(=O)c1ccccc1	162.5*[activator]	3	11	182.5*[activator]	132.8	185.5*[activator]	-0.3	103.4	96.8	100.5	98.9	89.4
S=C(Nc1ccccc1)c1nc2ccccc2s1	122.5	9	9	115.6	239.1	123.2	.	.	.	.	.	.
CCOc1ccc(-c2c[n+]3c(n2-c2ccccc2)CCCCC3)cc1	104.6	6	9	100.7	143.0	95.2	.	.	.	.	.	.
CC(C)(C)OC(=O)N1CCC(c2cc(=O)n3[nH]c(-c4ccc(Cl)cc4)cc3n2)CC1	47.2*	0	23	32.5*	6.2	44.4*	-1.5	101.8	95.4	100.6	98.7	88.3
COc1ccccc1-c1cc(C(=O)NCc2ccc(F)cc2)no1	100.1	23	23	100.1	99.4	95.7	.	.	.	.	.	.
CC(C)(C)C(=O)/C=C/c1ccc(Oc2ccccc2)cc1	103.5	5	.	107.9	108.7	?	.	.	.	.	.	.
COc1ccc(CCNC(=O)COC(=O)c2cc(OC)c(OC)cc2OC)cc1OC	173.8*[activator]	21	14	172.5*[activator]	199.1*[activator]	172.0*[activator]	-1.4	106.5	106.3	108.4	105.3	138.8
CC1CCCC(C)N1S(=O)(=O)c1ccc(S(=O)(=O)NCc2ccccc2)cc1 (configuration not stated)	70.9	3	22	89.8	22.2*	92.0	1.1	95.7	103.4	99.0	98.6	109.5	RGS4-Gao HTS=89.8*
COc1ccc(-c2nc[nH]c2[N+](=O)[O-])cc1	99.9	11	13	101.8	99.7	?	.	.	.	.	.	.
O=S1(=O)CC2N=C(N(Cc3c(F)cccc3Cl)c3ccccc3F)SC2C1 (configuration not stated)	16.7*	-2	20	18.8*	11.1*	12.2*	1.1	102.4	97.9	104.3	101.9	98.3
Cc1cc(Br)ccc1S(=O)(=O)n1ccnc1C	101.3	9	28	98.0	100.7	98.0	.	.	.	.	.	.
N=C1C(c2nc3ccccc3s2)=C(O)CN1CCCO	102.7	34	16	99.0	100.8	100.1	.	.	.	.	.	.
CCOc1ccc(NC(=S)N(CCOC)C(C)c2ccco2)cc1 (configuration not stated)	98.4	8	.	91.0	92.5	?	.	.	.	.	.	.
CC(C(=O)NC(=O)NCc1ccccc1)N1C(=O)c2ccccc2C1=O (configuration not stated)	.	.	38	139.9	.	.	-0.3	98.1	97.0	95.8	97.9	106.2
O=C(/C=C/c1cccnc1)c1ccc(NC(=O)c2cccc(Br)c2)cc1	99.2	5	21	100.7	100.9	100.2	.	.	.	.	.	.
COc1ccccc1NC(=O)CN1C(=O)NC2(CCCCCCC2)C1=O	98.6	10	13	97.7	100.9	100.2	.	.	.	.	.	.
CC1=C(C(N)=O)C(c2cccs2)n2nc(-c3cccc(C)c3)nc2N1 (configuration not stated)	33.7*	8	17	34.2*	26.4	30.9*	0.8	99.8	100.8	98.0	97.6	91.8
O=C(CSc1nnc(CNc2ccccc2)o1)N1CCc2ccccc21	98.2	6	15	97.5	101.9	99.5	.	.	.	.	.	.
COc1ccc(N(CC(=O)Nc2cc(C)ccc2C)S(=O)(=O)c2ccccc2[N+](=O)[O-])c(OC)c1	97.3	10	10	99.8	97.1	95.0	.	.	.	.	.	.
OC(COc1ccc(-c2ccccc2)cc1)CN1CCOCC1 (configuration not stated)	100.7	13	28	104.1	102.3	104.3	.	.	.	.	.	.
SMILES	RGS8-Gao reg	Avidin fluor	GSH bead fluor	RGS4-Gao reg	RGS16-Gao	RGS7-Gao reg	Avidin counter	RGS8-Gao single	RGS7-Gao single	RGS16-Gao conf	RGS4-Gao single	RGS19-Gao single	others
CN1CCC2(CC1)N=C(c1ccc(F)cc1)C(=S)N2C(=O)c1ccc(C(C)(C)C)cc1	101.5	9	12	100.9	108.8	101.6	.	.	.	.	.	.
O=[N+]([O-])c1ccc(Nc2nc(NC3CCCCC3)nc(N3CCCC3)n2)cc1	104.4	27	13	169.6*[activator]	156.9	159.6*[activator]	-0.4	91.8	98.0	88.7	95.5	84.6
CCOC(=O)C(NC(C)=O)(Nc1ccc(F)cc1)C(F)(F)F (configuration not stated)	99.0	260*	37	138.0	119.3	205.5*[activator]	2.2	102.9	108.3	104.0	106.0	106.3	RGS4-Gao HTS=138.0*
S=C(Nc1ccc2nsnc2c1)N1CCCCC1	78.3	6	7	85.7	2.5*	85.9	.	.	.	.	.	.	RGS4-Gao HTS=85.7*
Cc1nc2ccc(F)cc2cc1C(=O)Nc1cccc(Cl)c1C	100.0	3	19	96.4	103.1	94.3	.	.	.	.	.	.
N#CCCSCc1ccc(C(=O)O)o1	100.5	17	25	98.5	101.1	104.2	.	.	.	.	.	.
O=C(Cn1cnc2c(cnn2-c2ccccc2)c1=O)Nc1ccc(S(=O)(=O)N2CCOCC2)cc1	76.8	10	11	95.0	20.4*	89.8	2.3	97.4	92.6	95.5	92.8	189.2*[activator]	RGS4-Gao HTS=95.0*
